CHT block: inhibits the human high affinity choline transporter | B-score at 10 µM | CHT-expressing cells, membrane potential dye, choline response; hits give low values | Q9GZV3 | 0.86% of 310,000 active;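 active = B-score over 3 SD under the library average, and starting fluorescence ratio not unusually high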;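 also: choline stimulus applied at its EC90 after an EC20 pre-addition; B-score computed on integrated fluorescence ratio after choline addition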
CHT PAM: allosteric activators of human choline transporter CHT | 0.49% of 310,000 active | B-score at 10 µM | Q9GZV3 | CHT-expressing cells, membrane potential dye, choline EC20; hits give high values; LV-AA mutant CHT in HEK293 cells;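 active = initial fluorescence not abnormally high and integrated response B-score, plate-corrected, over 3 SD above library mean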
ANO1 block: mouse TMEM16A channel inhibition, primary screen; Q8BHY3; HEK293 TMEM16A/YFP iodide influx fluorescence, ionomycin; normalized B-score (activity score, 25-100; higher = stronger inhibition) at 10 µM; 1.2% of 310,000 active; AID 588511;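 active = ratio plate-corrected score three or more library SD toward inhibition, starting fluorescence score within five deviations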;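 also: score derived from kinetic fluorescence span divided by baseline fluorescence per well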
ANO1 activ: mouse TMEM16A channel activation, primary screen; Q8BHY3; HEK293 TMEM16A/YFP-H148Q/I152L, iodide quench fluorescence; hits give low values; B-score at 10 µM; 0.3% of 340,000 active;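 active = fluorescence-ratio B-score plate-corrected deviation score at least 3 library SD below zero, with starting fluorescence score within 5 deviations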;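 also: channel opened by trigger with iodide after compound preincubation; score built on the fluorescence ratio of max minus min over baseline; more negative score means more quench and so TMEM16A activation or potentiation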
IDE cell inh: cellular human IDE inhibition; HEK cells, FAbetaB cleavage, fluorescence polarization; inhibition, % at 5.59 µM; P14735; 0.41% of 320,000 active;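 active = percent inhibition above the average of all tested compounds plus 3 SD, set per screening campaign, cut at about 16% in these data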;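 also: IDE supplied by intact live HEK cells; FP after avidin binding of uncleaved biotin substrate so inhibition keeps polarization high; 0% = DMSO wells and 100% = 60 µM reference IDE inhibitor Ii1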
IDE act: boosts human insulin-degrading enzyme activity in HEK cells | activation, % at 5.96 µM | 0.073% of 340,000 active | AID 493087 | P14735 | FAbeta-B cleavage, fluorescence polarization; 0% vehicle, 100% cell-free pure enzyme wells;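 active = activation above the mean of all tested compounds plus 3 SD, set per screening campaign, cut at about 17% in these data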
An asterisk follows results filed as active; i = inactive; x = no result given. Sampled rows, rich in hits. Any-hit rate of the full collection: about 2.7%.

SMILES | CHT block | CHT PAM | ANO1 block | ANO1 activ | IDE cell inh | IDE act
CCN(CC)c1ccc(C(=O)NNC(=O)CCl)cc1 | i | i | i | i | -1 | 7
COc1ccc(C)cc1S(=O)(=O)N1CCCC(C(=O)N2CCN(c3ccccc3)CC2)C1 (configuration not stated) | i | i | i | i | 4 | -7
CC(C)(C)OC(=O)N1Cc2ccccc2C[C@H]1C(=O)NCC(=O)NC1CCCC1 | i | i | i | i | -2 | 3
COc1ccc(OC)c(/C=C2\SC(N3CCCC(C)C3)=NC2=O)c1 (configuration not stated) | i | i | 100* | i | 1 | -3
Cn1nc(N2CCN(S(=O)(=O)c3ccccc3)CC2)c(=O)n(C)c1=O | x | x | x | -29* | -3 | 4
COc1ccccc1-c1cc(C(=O)N2CCc3ccccc3C2)c2ccccc2n1 | i | i | 100* | x | 6 | x
Cc1c(-c2ccc(F)cc2)[n+](=O)c2c(n1[O-])CCCCC2 | i | i | i | -6.9* | 2 | 4
O=C(Nc1cc(Cl)cc(Cl)c1)C1CCCC1 | i | i | i | i | 0 | 3
CC(NCc1ccc(S(N)(=O)=O)cc1)C(=O)Nc1cccc(Cl)c1 (configuration not stated) | i | i | i | i | 3 | 8
Cc1cc(N2CCCC2)nc2ccc(NC(=S)NCCCN3CCC(C)CC3)cc12 | -7.9* | i | i | i | 8 | 0
O=C(Cn1c2ccccc2c2nc3n(c(=O)c21)CCS3)Nc1ccccc1 | i | i | i | -32* | 1 | 5
CC(C)[C@@H](NC(=O)C1CCN(C(=O)[C@@H]2CCCN2C(=O)OC(C)(C)C)CC1)C(=O)NCc1ccc(F)cc1 | i | i | i | -24* | -2 | 6
CC(CC(=O)Nc1ccc(Cl)c([N+](=O)[O-])c1)c1ccccc1 (configuration not stated) | i | i | 100* | i | 1 | 6
Oc1ccccc1Nc1nc(NCc2ccccc2)c2ccccc2n1 | i | i | 100* | i | 6 | 1
CC(NC(=O)COC(=O)CCC(=O)c1ccc(F)cc1)c1ccccc1 (configuration not stated) | x | x | x | i | 5 | 4
COc1cc(NC(=O)CSc2nc(=O)n(CCN3CCOCC3)c3c2CCCC3)cc(OC)c1 | i | i | i | i | -1 | 5
CN(C(=O)COC(=O)c1ccc(Br)c([N+](=O)[O-])c1)c1c(N)n(Cc2ccccc2)c(=O)[nH]c1=O | i | i | i | i | 4 | 0
Cc1ccc(-c2nc3c(c(=O)[nH]c(=O)n3CC(C)C)n2CC(C)C)cc1[N+](=O)[O-] | i | i | i | -4.6* | 1 | 4
CN(C)C(=O)c1cc(C(=O)Cc2ccccc2)c[nH]1 | i | i | i | x | 11 | 6
CCCCN(CC)CCCNC(=O)c1cn(C)c2ccc(S(=O)(=O)N(C)C3CCCCC3)cc2c1=O | i | i | i | i | -1 | 5
COc1ccc(Cc2nc3ccc(C(=O)NC4CCOC4)cc3o2)cc1 (configuration not stated) | i | i | i | i | 6 | 3
CCN(C(=O)COC(=O)CSc1ccc(C(N)=O)cc1[N+](=O)[O-])C1CCCCC1 | i | i | i | i | -7 | -3
O=C1C(Cl)=C(NCc2ccco2)C(=O)c2ccccc21 | x | x | x | i | x | 1
CC(Sc1nnc2c(n1)[nH]c1ccccc12)C(=O)NC1CCCCC1 (configuration not stated) | i | i | i | i | -6 | 1
CCNC(=O)/C(C#N)=C/c1c(N2CCCCCC2)nc2ccccn2c1=O | i | i | i | i | 1 | 1
SMILES | CHT block | CHT PAM | ANO1 block | ANO1 activ | IDE cell inh | IDE act
O=C(NC(=S)NCc1ccco1)c1ccccc1[N+](=O)[O-] | i | i | i | i | -7 | 2
CC(NS(=O)(=O)c1ccc2c(c1)oc(=O)n2C)c1ccccc1 (configuration not stated) | i | i | i | i | 3 | 3
C[C@H](NC(=O)c1[nH]cnc1C(=O)Nc1ccc(CNC(=O)OC(C)(C)C)cc1)C(=O)OCc1ccccc1 | i | i | 100* | i | 0 | 7
O=C(O)C1=CC[C@@H](c2ccc(Cl)cc2)N(S(=O)(=O)c2ccc(Cl)cc2)[C@H]1c1cccc(Cl)c1 | i | i | 100* | i | 1 | 4
NC(=O)C1CCCN(C(=O)c2ccc(S(=O)(=O)N3CCCCCC3)cc2)C1 (configuration not stated) | x | x | x | -13* | -2 | 8
O=C(O)C(C(O)c1ccccc1)[n+]1ccccc1 (configuration not stated) | i | i | i | -20* | -6 | -5
O=C(COCc1cc(-c2ccc3c(c2)OCO3)on1)N1CCN(c2cccc(C(F)(F)F)c2)CC1 | i | i | 25* | i | 3 | 5
CCOCCCNC(=O)CS(=O)(=O)Cc1nc(-c2cccc(OC)c2)oc1C | i | i | 25* | i | 0 | -2
Cc1ccc(N2CCN(S(=O)(=O)c3ccc4oc(=O)ccc4c3)CC2)c(C)c1 | i | i | i | i | 5 | 0
COc1ccc(Nc2nc3nonc3nc2N2CCCCC2)cc1 | i | i | i | i | 1 | -1
Cc1ccc(NC(=O)c2cccs2)cc1S(=O)(=O)Nc1cccc(Cl)c1 | i | i | 100* | i | 6 | 4
CCOC(=O)C(CC)(CCC(=O)OC)c1csc(Nc2ccccc2O)n1 (configuration not stated) | i | i | i | x | 0 | x
CC(C)c1ccc(COc2ccc(C(=O)N3CCOCC3)cc2)cc1 | i | i | i | i | 3 | 0
Cc1cc(=O)[nH]c(SCC(=O)Nc2nc3ccccc3s2)n1 | i | i | i | i | 12 | -1
CC(=O)c1ccc2c(c1)N(CCCN(C)C)c1ccccc1S2 | x | x | x | i | x | 0
CC1=NN(c2nc(-c3ccc(C)cc3)cs2)C(=O)C1N=Nc1ccc(C(N)=O)cc1 (configuration not stated) | i | i | i | -16* | 1 | 1
CCSc1cc(N2CCCC2)nc(-c2ccccc2)n1 | i | i | i | i | -3 | -5
COC(=O)c1cc(C(=O)OC)cc(N2C(=O)CC(Sc3nc(C)cc(C)n3)C2=O)c1 (configuration not stated) | i | i | i | -18* | 5 | -4
N=c1nc2n(cc1F)C1OC(CO)C(O)C1O2 (configuration not stated) | x | x | x | i | x | 0
CC12C=CC(=O)C=C1CCC1C2C(O)CC2(C)C1CCC2(O)C(=O)CO (configuration not stated) | x | x | x | i | x | 4
Cc1cc(C(C#N)c2ccc(Cl)cc2)c(Cl)cc1NC(=O)c1cc(I)cc(I)c1O (configuration not stated) | i | i | 100* | i | -3 | 7
